Screening data (PubChem)
HCMV antiviral: qHTS Assay for inhibitors of the human cytomegalovirus (HCMV) | HFF cells, HCMV-luciferase reporter, 72 h; active compounds read low | activity change, negative = inhibition, % at 57.5 µM | 410,000 tested, 4.5% active; in the data active = activity change below about -60%; inconclusive = no clear call, values can overlap the other calls; inactive = above about -39%; note: % is set by controls: 0 for no effect and ±100 for the full control effect
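Two compound doses tested in HFFs infected with HCMV-luciferase, MOI 1 PFU/cell, 72 h at 37C. Lysate luminescence read with OneGlo; data normalized against buffer-only and 10uM Salinomycin inhibitor controls.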
Shiga toxin inh: A qHTS for Small Molecule Inhibitors of Shiga Toxin; Vero cells, Shiga toxin protein synthesis inhibition reporter; inhibition, % at 38.7 µM; 290,000 tested, 9.2% active; in the data active = inhibition mostly above about 28%, no sharp cut-off; inactive = mostly below about 43%; note: 0% is about no effect
Cycloheximide cs: Cycloheximide Counterscreen for Small Molecule Inhibitors of Shiga Toxin; cell reporter, cycloheximide protein synthesis inhibition counterscreen; max response, %; 300,000 tested, 12% active; in the data active = max response mostly above about 13%, no sharp cut-off; inactive = mostly below about 14%; note: read at 38.3 µM for the half of the compounds with a filed dose; 0% is about no effect
HCV inh: qHTS Assay for Inhibitors of Hepatitis C Virus (HCV); Huh7.5.1 HCVcc-Cre infection, luciferase reporter, 44 h; Potency, µM (series often up to 41.8 µM), for inactives: at the top dose activity change, negative = inhibition, most hits filed as inhibitors; 340,000 tested, 3.4% active; note: potency is the fitted concentration of half-maximal effect; % is set by controls: 0 for no effect and ±100 for the full control effect
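Antiviral activity was scored by luciferase reporter output from cells infected with HCVcc-Cre (~0.5 moi) in presence of compound, 44 h infection period, cells seeded 1,000/well 4 h prior.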
Pf growth 48h: Primary qHTS for delayed death inhibitors of the malarial parasite plastid, 48 hour incubation. Potency, µM (titrated, usually from 28.7 µM), inactives show at the top dose activity change, negative = inhibition, actives largely listed as inhibitors. P. falciparum luciferase growth in erythrocytes, 48 h. 310,000 tested, 5.9% active; note: potency is the fitted concentration of half-maximal effect; % is set by controls: 0 for no effect and ±100 for the full control effect
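Read-out is firefly luciferase luminescence from an integrated reporter in P. falciparum, so falling signal marks reduced parasite growth. Infected erythrocytes were at 2% hematocrit and 0.1% parasitemia (final) in Albumax-supplemented RPMI 1640.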
Pf growth 96h: Primary qHTS for delayed death inhibitors of the malarial parasite plastid, 96 hour incubation; P. falciparum luciferase reporter growth, 96 h; 320,000 tested, 6.9% active; Potency, µM (highest dose often 28.7 µM), for the others: at the highest dose activity change, negative = inhibition, most hits filed as inhibitors; note: potency is the fitted concentration of half-maximal effect; % is set by controls: 0 for no effect and ±100 for the full control effect
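Luminescence readout: decreased luciferase signal marks inhibited growth of reporter-expressing P. falciparum in infected red cells (2% hematocrit, 0.05% parasitemia final), exposed to compound two generations (96 h, 37 C, 5% CO2).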
An asterisk follows results filed as active; i = inactive; ? = inconclusive; nt = no result shown; + = active, no number. In the library only some 21% were active in any assay of this set; here they are far more common. Unless noted, calls come from the whole dose curve; as a rule, active = well fitted inhibition curve with a large enough effect; inconclusive = small, poorly fitted or top-dose-only effect, or another doubt; inactive = no such curve, though single readings can be large or run the other way.

SMILES | HCMV antiviral | Shiga toxin inh | Cycloheximide cs | HCV inh | Pf growth 48h | Pf growth 96h
CCOC(=O)N1CCN(C(=O)c2cn(C)c3ccc(S(=O)(=O)N4CCC(C)CC4)cc3c2=O)CC1 | -19 | -7 | -4 | 15% | ? | -10%
COC(=O)c1ccc(NC(=O)C(=O)c2cccn2C)cc1 | 79 | 54* | 29* | -7% | 307% | i
CCc1ccccc1NC(=O)Cn1nnc(C(=O)NCc2cccc(OC)c2)c1N | 18 | -4 | 12 | -6% | -12% | ?
COc1cccc(/C=C2\SC(=S)N(CCC(=O)NNC(=O)c3ccccc3OC)C2=O)c1 | 0 | -21 | -4 | ? | 43% | 40%
CC1CCC(NC(=O)c2ccc(NC3=NC4CS(=O)(=O)CC4S3)cc2)CC1 (stereo not drawn) | -4 | -4 | -2 | 11% | -1% | 0%
Oc1ccc(Cl)cc1CNCc1ccc(C(F)(F)F)cc1 | -30 | nt | nt | 23% | 1.2µM* | 5.9µM*
O=C(C1CCCN(c2ncnc3c2nc2n3CCCCC2)C1)N1CCN(c2ccc(F)cc2)CC1 (stereo not drawn) | -15 | -13 | -4 | 11µM* | 9.3µM* | ?
O=C(COc1ccc(F)cc1)Nc1ccc2nc(SCC(=O)N3CCOCC3)sc2c1 | -15 | nt | nt | nt | nt | nt
CCS(=O)(=O)N1CCN=C1SCc1cccc(F)c1 | -60* | 18 | -2 | 30% | -7% | -6%
CN(Cc1ccc(C#CCCO)cc1)CC1CCCN(CCc2ccc(Cl)cc2)C1 (stereo not drawn) | -7 | -5 | 2 | -4% | 5.2µM* | -12%
COc1cc(OC)c(C(=O)N2CCN(c3ccccn3)CC2)cc1OC | 0 | -12 | -2 | 6% | 3% | -10%
Cc1noc(/C=C/c2ccccc2F)c1S(=O)(=O)N1CCC(C(=O)N(C)Cc2ccco2)CC1 | 61 | nt | nt | nt | nt | nt
O=C(Nc1ccc2c(c1)OCO2)C1Cc2ccccc2CN1S(=O)(=O)c1cccs1 (stereo not drawn) | 19 | 26 | 18* | -17% | 45% | 5%
Cc1[nH]n(C2=NCCS2)c(=O)c1N=Nc1ccccc1 | -61* | 7 | 9 | -6% | 11% | 32%
Cc1csc(Sc2nc3c(c(=O)[nH]c(=O)n3C)n2Cc2ccccc2Cl)n1 | 9 | 10 | 1 | -3% | -19% | -9%
CCCCn1c(N)c(N(CC(C)C)C(=O)C2CCN(S(=O)(=O)c3ccc(C)cc3)CC2)c(=O)[nH]c1=O | -21 | nt | nt | -9% | ? | ?
COc1ccc(-c2cc(=S)ss2)cc1 | 7 | nt | nt | nt | 28% | ?
Cc1nn(C(=O)c2c(-c3ccccc3)noc2C)c(C)c1N=Nc1cc(C(F)(F)F)cc(C(F)(F)F)c1 | -12 | 26 | -2 | 10% | -9% | -7%
C=C(NC(=O)C(=C)NC(=O)c1csc(C2=NC3c4csc(n4)C4NC(=O)c5csc(n5)C([C@@](C)(O)C(C)O)NC(=O)C5CSC(=N5)/C(=C\C)NC(=O)C(C(C)O)NC(=O)c5csc(n5)[C@]3(CC2)NC(=O)C(C)NC(=O)C(=C)NC(=O)C(C)NC(=O)C(C(C)CC)NC2C=Cc3c(C(C)O)cc(nc3C2O)C(=O)OC4C)n1)C(N)=O (stereo partly drawn) | nt | nt | nt | ? | 0.83µM* | 0.74µM*
COc1ccc2cc(Br)ccc2c1CC(=O)NC1CC(C)(C)NC(C)(C)C1 | 48 | -16 | 2 | 11µM* | nt | 8.3µM*
CC(C)Oc1cccc(C(=O)Nc2ccc(N3CCN(C)CC3)cc2)c1 | 44 | nt | 26* | -15% | 24% | ?
CSc1ccc(C(=S)N2CCN(C(c3ccccc3)c3ccccc3)CC2)cc1 | -2 | 13 | 1 | -2% | nt | 5.2µM*
CC(=O)c1ccc(N2CCN(CC(O)COC(c3ccccc3)c3ccccc3C)CC2)cc1 (stereo not drawn) | 30 | -1 | -2 | 11µM* | 10µM* | ?
CC[C@@H](O)C[C@H]1CCC[C@@]2(C[C@@H]3OC(=O)/C=C/[C@@](C)(O)[C@@H](O)[C@H](C)[C@@H](O)[C@H](OC4CCC(N(C)C)C(C)O4)[C@@H](O)[C@](C)(O)CCCCC/C=C/[C@@H]4CC(C)(C)O[C@@]4(O)C[C@H](O2)[C@H]3C)O1 (stereo partly drawn) | -97* | nt | nt | ? | nt | nt
O=C(Nc1ccc2oc(-c3ccccc3)nc2c1)c1ccccc1F | -89* | 59* | 20* | ? | 135% | ?
Cc1ccccc1NC(=O)Cc1nnc(SCC(=O)NC2CCCCC2)n1C | -29 | -6 | 10 | -3% | -1% | -7%
